# Calls of active or inactive are those of the source. The calls were made as follows: active = hit-call score of the fitted dose curve at least 0.9, where 1 is the maximum; inactive = score below 0.9.
# Legend:
# Details in all cases: mRNA level, 48 h; actives raise or lower the signal
# [1] = read-out: Cytochrome P450 4A22 (Homo sapiens) (UniProt Q5TCH4); assay: LTEA_HepaRG_CYP4A22: Life Technologies and Expression Analysis (LTEA) Assay for Cytochrome P450 4A22 (CYP4A22) using HepaRG (AID 2283495)
# Method in brief: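 Gene expression measured by qRT-PCR against three housekeeping genes (ACTB, GAPDH, POLR2A), with gain or loss fitted relative to 0.5% DMSO vehicle. HepaRG cultures received 48 h chemical treatment, top concentration 100 uM, half-log steps, duplicate wells.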
# [2] = read-out: Cytochrome P450 7A1 (Homo sapiens) (UniProt P22680); assay: LTEA_HepaRG_CYP7A1: Life Technologies and Expression Analysis (LTEA) Assay for Cytochrome P450 7A1 (CYP7A1) using HepaRG (AID 2283496)
# Method in brief: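 Using 0.5% DMSO as vehicle and baseline, chemicals were tested in duplicate over an 8-point range from 100 uM on HepaRG cells for 48 h; qRT-PCR signals were normalised to ACTB, GAPDH and POLR2A.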
# [3] = read-out: Glutathione S-Transferase (GSTA2), GSTA2 (gene 2939); assay: LTEA_HepaRG_GSTA2: Life Technologies and Expression Analysis (LTEA) Assay for Glutathione S-Transferase (GSTA2) using HepaRG (AID 2283497)
# Method in brief: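 qRT-PCR readout of GSTA2 transcript, normalized to three housekeeping genes, fitted bidirectionally against 0.5% DMSO baseline. Differentiated HepaRG cells received compound for 48 h at 8 concentrations (top 100 uM, half-log steps).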
# [4] = read-out: Glutamate-cysteine ligase catalytic (GCLC), GCLC (gene 2729); assay: LTEA_HepaRG_GCLC: Life Technologies and Expression Analysis (LTEA) Assay for Glutamate-cysteine ligase catalytic (GCLC) using HepaRG (AID 2283498)
# Method in brief: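 HepaRG, 48 h exposure, 8-pt half-log series from 100 uM, 0.5% DMSO vehicle; TaqMan qRT-PCR for GCLC mRNA, housekeeping-normalized; bidirectional curve fit vs DMSO baseline.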
# [5] = read-out: growth arrest and DNA damage 45 (GADD45G), GADD45G (gene 10912); assay: LTEA_HepaRG_GADD45G: Life Technologies and Expression Analysis (LTEA) Assay for growth arrest and DNA damage 45 (GADD45G) using HepaRG (AID 2283499)
# Method in brief: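 GADD45G transcript level by qRT-PCR (housekeeping-normalized: ACTB, GAPDH, POLR2A) after 48 h chemical treatment of a single HepaRG lot in serum-free induction medium; eight-point half-log series up to 100 uM in 0.5% DMSO, duplicates, up- or down-regulation scored.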
# [6] = read-out: Glutamate-cysteine ligase regulatory (GCLM), GCLM (gene 2730); assay: LTEA_HepaRG_GCLM: Life Technologies and Expression Analysis (LTEA) Assay for Glutamate-cysteine ligase regulatory (GCLM) using HepaRG (AID 2283500)
# Method in brief: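 In this multiplexed HepaRG gene-expression assay, GCLM mRNA change after 48 h treatment (8 concentrations, max 100 uM) was scored against DMSO by bidirectional curve fitting.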
# [7] = read-out: Glutathione S-transferase M3 (GSTM3), GSTM3 (gene 2947); assay: LTEA_HepaRG_GSTM3: Life Technologies and Expression Analysis (LTEA) Assay for Glutathione S-transferase M3 (GSTM3) using HepaRG (AID 2283501)
# Method in brief: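 GSTM3 transcript levels came from Fluidigm TaqMan qRT-PCR normalized to three housekeeping genes, fitted in both directions against DMSO. HepaRG cultures received chemicals for 48 h in serum-free induction medium (0.5% DMSO), 8 half-log concentrations up to 100 uM, duplicate.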
# [8] = read-out: Heat shock 70 kDa protein 1 (HSPA1A), gene 3303; assay: LTEA_HepaRG_HSPA1A: Life Technologies and Expression Analysis (LTEA) Assay for Heat shock 70 kDa protein 1 (HSPA1A) using HepaRG (AID 2283502)
# Method in brief: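 An oxidative-stress marker readout: HepaRG cells treated 48 h in duplicate with an eight-point series (highest 100 uM) had HSPA1A mRNA quantified by TaqMan qRT-PCR. Activity was fitted in both directions using 0.5% DMSO as baseline.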
# [9] = read-out: Hypoxia-inducible factor 1-alpha (Homo sapiens) (UniProt Q16665); assay: LTEA_HepaRG_HIF1A: Life Technologies and Expression Analysis (LTEA) Assay for Hypoxia-inducible factor 1 (HIF1A) Trancription factor using HepaRG (AID 2283503)
# Method in brief: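 Gain- or loss-of-signal HIF1A mRNA changes are fitted against a DMSO baseline. HepaRG cultures receive eight concentrations, highest 100 uM, for 48 h in serum-free induction medium with 0.5% DMSO.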
# [10] = read-out: 3-Hydroxy-3-Methylglutaryl-CoA Synthase 2 (HMGCS2), HMGCS2 (gene 3158); assay: LTEA_HepaRG_HMGCS2: Life Technologies and Expression Analysis (LTEA) Assay for 3-Hydroxy-3-Methylglutaryl-CoA Synthase 2 (HMGCS2) using HepaRG (AID 2283504)
# Method in brief: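 Readout is HMGCS2 transcript by qRT-PCR, housekeeping-normalised (ACTB/GAPDH/POLR2A) and fitted bidirectionally against 0.5% DMSO. Differentiated HepaRG cells received chemicals 48 h, duplicate wells, eight half-log concentrations topping at 100 uM.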
# HGF (gene 3082) = assay: LTEA_HepaRG_HGF: Life Technologies and Expression Analysis (LTEA) Assay for Hepatocyte Growth Facto (HGF) using HepaRG (AID 2283505)
# Method in brief: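 HGF transcript was quantified by TaqMan qRT-PCR against three housekeeping genes after 48 h treatment of HepaRG cells. Exposure ran in duplicate over eight half-log steps topping at 100 uM in 0.5% DMSO vehicle.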
# [11] = read-out: Insulin Like Growth Factor 1 (IGF1), IGF1 (gene 3479); assay: LTEA_HepaRG_IGF1: Life Technologies and Expression Analysis (LTEA) Assay for Insulin Like Growth Factor 1 (IGF1) using HepaRG (AID 2283506)
# Method in brief: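 Endpoint: IGF1 mRNA change by qRT-PCR, housekeeping-normalized, fitted bidirectionally relative to 0.5% DMSO vehicle. Human HepaRG cells were treated 48 h in serum-free induction medium, eight half-log concentrations topping at 100 uM.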
# [12] = read-out: Intercellular Adhesion Molecule 1 (ICAM1), ICAM1 (gene 3383); assay: LTEA_HepaRG_ICAM1: Life Technologies and Expression Analysis (LTEA) Assay for Intercellular Adhesion Molecule 1 (ICAM1) using HepaRG (AID 2283507)
# Method in brief: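 ICAM1 transcript levels measured by qRT-PCR, normalized to three housekeeping genes (ACTB, GAPDH, POLR2A), after 48 h chemical exposure of HepaRG cells. Duplicate eight-point half-log series from 100 uM in 0.5% DMSO; gain or loss fitted against vehicle.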
# [13] = read-out: Insulin-like growth factor-binding protein 1 (IGFBP1), IGFBP1 (gene 3484); assay: LTEA_HepaRG_IGFBP1: Life Technologies and Expression Analysis (LTEA) Assay for Insulin-like growth factor-binding protein 1 (IGFBP1) using HepaRG (AID 2283508)
# Method in brief: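 Read-out is qRT-PCR transcript level normalized to three housekeeping genes, fitted in both directions against 0.5% DMSO. Differentiated HepaRG cells received eight half-log concentrations (top 100 uM) in duplicate for 48 h in serum-free induction medium.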
# [14] = read-out: Interleukin 6 (IL6), IL6 (gene 3569); assay: LTEA_HepaRG_IL6: Life Technologies and Expression Analysis (LTEA) Assay for Interleukin 6 (IL6) using HepaRG (AID 2283509)
# Method in brief: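 qRT-PCR read-out of IL6 transcript, normalized to three housekeeping genes, after 48 h chemical exposure of HepaRG cells; 8-point half-log series, top 100 uM, 0.5% DMSO vehicle. Bidirectional curve fitting against DMSO baseline.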
# [15] = read-out: Interleukin 6 Receptor (IL6R), IL6R (gene 3570); assay: LTEA_HepaRG_IL6R: Life Technologies and Expression Analysis (LTEA) Assay for Interleukin 6 Receptor (IL6R) using HepaRG (AID 2283510);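 also: differentiated human HepaRG liver cells in serum-free induction medium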
# Method in brief: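 In this HepaRG screen, test chemicals act on cells for 48 h at up to 100 uM (eight half-log points, duplicate wells). IL6R expression is quantified by qRT-PCR after normalization to ACTB, GAPDH and POLR2A, with DMSO as baseline.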
# [16] = read-out: Potassium channel subfamily K member 1 (KCNK1), KCNK1 (gene 3775); assay: LTEA_HepaRG_KCNK1: Life Technologies and Expression Analysis (LTEA) Assay for Potassium channel subfamily K member 1 (KCNK1) using HepaRG (AID 2283511)
# Method in brief: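 HepaRG, 48 h exposure, 8-pt half-log series top 100 uM, 0.5% DMSO vehicle, duplicates. Readout: KCNK1 transcript by qRT-PCR (Fluidigm array), housekeeping-normalized; bidirectional curve fit relative to DMSO baseline.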
# [17] = read-out: Keratin 19 (KRT19), KRT19 (gene 3880); assay: LTEA_HepaRG_KRT19: Life Technologies and Expression Analysis (LTEA) Assay for Keratin 19 (KRT19) using HepaRG (AID 2283512)
# Method in brief: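 KRT19 transcript measured by TaqMan qRT-PCR, referenced to three housekeeping genes, after HepaRG cells received test chemicals for 48 h. Eight half-log concentrations, top 100 uM, 0.5% DMSO vehicle; increases and decreases both fitted.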
# [18] = read-out: JUN Transcription Factor, JUN (gene 3725); assay: LTEA_HepaRG_JUN: Life Technologies and Expression Analysis (LTEA) Assay for JUN Transcription Factor using HepaRG (AID 2283513)
# Method in brief: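 Gene-expression endpoint: JUN mRNA (qRT-PCR, normalized to three reference genes) in HepaRG cultures treated 48 h with chemicals, duplicate wells, 100 uM maximum with half-log dilutions; bidirectional fitting relative to 0.5% DMSO.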
# [19] = read-out: Lipase C (LIPC), LIPC (gene 3990); assay: LTEA_HepaRG_LIPC: Life Technologies and Expression Analysis (LTEA) Assay for Lipase C (LIPC) using HepaRG (AID 2283514)
# Method in brief: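 HepaRG, 48 h exposure, 8-pt half-log series from 100 uM in 0.5% DMSO, duplicates. Readout: LIPC mRNA by Fluidigm qRT-PCR, housekeeping-normalized (ACTB/GAPDH/POLR2A). Gain or loss fitted bidirectionally against DMSO baseline.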
# Chain of Hypoxia-inducible factor 1-alpha (Homo sapiens) (Q16665 whole entry, looked up): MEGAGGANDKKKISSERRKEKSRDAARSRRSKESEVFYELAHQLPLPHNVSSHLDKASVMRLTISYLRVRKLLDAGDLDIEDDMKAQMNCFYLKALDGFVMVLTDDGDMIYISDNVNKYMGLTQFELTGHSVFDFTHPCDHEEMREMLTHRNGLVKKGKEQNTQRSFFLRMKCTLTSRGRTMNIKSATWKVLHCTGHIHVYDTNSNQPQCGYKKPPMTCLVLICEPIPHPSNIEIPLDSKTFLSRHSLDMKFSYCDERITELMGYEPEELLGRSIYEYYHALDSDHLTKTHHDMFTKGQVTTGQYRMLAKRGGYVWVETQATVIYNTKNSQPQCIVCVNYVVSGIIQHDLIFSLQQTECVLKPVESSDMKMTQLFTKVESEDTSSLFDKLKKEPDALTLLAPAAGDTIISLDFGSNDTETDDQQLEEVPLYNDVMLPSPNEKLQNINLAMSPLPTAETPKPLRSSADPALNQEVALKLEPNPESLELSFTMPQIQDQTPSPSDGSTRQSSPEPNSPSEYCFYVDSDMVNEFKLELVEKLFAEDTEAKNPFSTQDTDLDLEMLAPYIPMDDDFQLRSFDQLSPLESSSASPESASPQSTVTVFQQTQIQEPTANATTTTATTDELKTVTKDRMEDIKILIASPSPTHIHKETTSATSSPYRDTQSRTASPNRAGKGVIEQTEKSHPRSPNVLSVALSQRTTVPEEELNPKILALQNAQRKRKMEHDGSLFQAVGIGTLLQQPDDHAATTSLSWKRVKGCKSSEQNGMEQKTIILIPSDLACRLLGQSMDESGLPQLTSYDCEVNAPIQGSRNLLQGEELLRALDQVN
compound,measurement,setting,value
CN(C)c1ccc(C(=C2C=CC(=[N+](C)C)C=C2)c2ccc(N(C)C)cc2)cc1,AC50,[1],3.65 µM (active)
same,AC50,[2],4.38 µM (active)
same,AC50,[3],4.31 µM (active)
same,AC50,[4],20.1 µM (active)
same,AC50,[5],11.7 µM (active)
same,AC50,[6],95.3 µM (active)
same,AC50,[7],7.35 µM (active)
same,AC50,[8],86.5 µM (active)
same,AC50,[9],44.3 µM (active)
same,AC50,[10],3.66 µM (active)
same,outcome,HGF (gene 3082),inactive
same,AC50,[11],1.44 µM (active)
same,AC50,[12],73.1 µM (active)
same,AC50,[13],3.64 µM (active)
same,AC50,[14],6.98 µM (active)
same,AC50,[15],12.5 µM (active)
same,AC50,[16],5.1 µM (active)
same,AC50,[17],4.74 µM (active)
same,AC50,[18],89.2 µM (active)
same,AC50,[19],3.01 µM (active)
COc1ccc2cc(S(=O)(=O)N[C@H](CC(=O)N[C@H](Cc3ccc(CN4[C@H](C)CCC[C@@H]4C)cc3)C(=O)N(C)C(C)C)c3ccc4c(c3)OCO4)ccc2c1,AC50,[1],2.63 µM (active)
same,outcome,[2],inactive
same,AC50,[3],81.6 µM (active)
same,AC50,[4],56.4 µM (active)
same,outcome,[5],inactive
same,AC50,[6],78 µM (active)
same,AC50,[7],22.5 µM (active)
same,AC50,[8],82.6 µM (active)
same,AC50,[9],75.5 µM (active)
same,outcome,[10],inactive
same,AC50,HGF (gene 3082),19.9 µM (active)
same,AC50,[11],21.2 µM (active)
same,AC50,[12],12 µM (active)
same,AC50,[13],13 µM (active)
same,AC50,[14],30.9 µM (active)
same,AC50,[15],82.5 µM (active)
same,AC50,[16],19.7 µM (active)
same,AC50,[17],12 µM (active)
same,AC50,[18],57.8 µM (active)
same,outcome,[19],inactive

# Reference: PubChem BioAssay (EPA / NIEHS)
